Screening data: PubChem, National Center for Advancing Translational Sciences (NCATS)
The full list was thinned out, with hits kept by preference.
ClpP mod – qHTS Assay for Activators of ClpP | AID 651965, 2013 | 1.9% of 340,000 active | ATP-dependent Clp protease proteolytic subunit (Bacillus subtilis (strain 168)), P80244 | Potency, µM (highest dose often 57.5 µM), for the others: top-dose activity change, negative = active | purified B. subtilis ClpP, FRET peptide cleavage, 20 min; active = well fitted falling curve with a large enough effect; inconclusive = small, poorly fitted or top-dose-only effect; inactive = no such curve, though single readings can be large or run the other way; also: the source files actives as falling curves though it sought activators and does not explain the sign; nearly all actives have a fitted effect of over 65% in size
Target sequence (P80244 whole entry, looked up): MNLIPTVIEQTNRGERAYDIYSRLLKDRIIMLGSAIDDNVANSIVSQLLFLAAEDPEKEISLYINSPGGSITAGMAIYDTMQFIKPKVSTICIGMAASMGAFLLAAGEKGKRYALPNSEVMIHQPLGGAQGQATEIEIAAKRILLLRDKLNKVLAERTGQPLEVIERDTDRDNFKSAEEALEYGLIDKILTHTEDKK
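ClpP 10 microg/mL final, pH 8 Tris/KCl buffer with BSA, glycerol, Tween-20; compound pinned in; FRET-FV substrate; RT 20 min; Ex320/Em430; ΔFRET vs ADEP 5.8 microM, DMSO, no enzyme.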
Eya2 phos inh – Eya2 (human) phosphatase inhibition | O00167 | recombinant Eya2, OMFP fluorescence dephosphorylation (OMFP is methylfluorescein phosphate) | Potency, µM (series often up to 76.9 µM), for the others: at the highest dose activity, negative = inhibition, actives largely listed as inhibitors | 0.006% of 330,000 active | AID 488837; also: % is scaled to controls: 0 for no effect and ±100 for the full control effect
Target sequence (O00167 whole entry, looked up): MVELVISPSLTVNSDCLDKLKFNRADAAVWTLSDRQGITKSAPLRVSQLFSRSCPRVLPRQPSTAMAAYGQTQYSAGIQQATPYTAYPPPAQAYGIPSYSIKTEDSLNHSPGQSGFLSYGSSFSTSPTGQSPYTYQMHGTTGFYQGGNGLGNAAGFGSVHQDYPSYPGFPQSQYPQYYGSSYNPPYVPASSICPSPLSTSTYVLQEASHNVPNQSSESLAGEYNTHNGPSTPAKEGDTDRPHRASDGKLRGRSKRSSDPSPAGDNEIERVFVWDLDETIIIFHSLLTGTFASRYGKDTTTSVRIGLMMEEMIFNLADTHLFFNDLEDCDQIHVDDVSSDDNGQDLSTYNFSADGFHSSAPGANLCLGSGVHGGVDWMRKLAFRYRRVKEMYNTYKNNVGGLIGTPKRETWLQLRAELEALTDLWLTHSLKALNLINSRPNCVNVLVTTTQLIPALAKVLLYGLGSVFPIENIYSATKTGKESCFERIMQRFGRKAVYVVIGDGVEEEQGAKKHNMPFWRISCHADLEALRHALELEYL
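Eya2 (0.2 uM) preincubated 10 min at ambient with compound, then OMFP substrate added at 50 uM; 10 min reaction in 50 mM HEPES pH 7.5, 50 mM NaCl, 5 uM MgCl2, 0.05% BSA, 1 mM DTT. Fluorescence read at Ex 485/Em 525 nm.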
a7 integrin act – integrin-mediated muscular dystrophy alleviation activation; alpha7betagal myoblasts, beta-gal FDG fluorescence, 48 h; 0.064% of 350,000 active; Potency, µM (doses to about 38.3 µM), without a hit: at the top dose activation, most hits filed as activators;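 also: 100% = response of the positive control SU9516; nearly all actives have a fitted effect of over 60% in size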
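Alpha7betagal+/- myoblasts (passage 13) were plated 16-24 hr, then exposed to compounds (1:260 dilution of DMSO stock) for 48 hours at 37C. After MPER lysis, β-galactosidase reporter activity was read as FDG fluorescence (ex 480/em 540) after 30 minutes.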
p53 reactivation – re-activators of mutant p53; 0.063% of 320,000 active; Potency, µM (highest dose often 92.2 µM), inactives show at the highest dose activity change, positive = activation, most hits filed as activators; H1299 p53-A138V BP100-luciferase reporter, luminescence, 24 h; also: % of control where 0% means no effect; nearly all actives have a fitted effect of over 45% in size
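p53-null H1299 cells stably carrying temperature-sensitive p53-A138V and a BP100-luciferase reporter were pinned with compounds (4-point, 1:5 series) and held 24 hrs at 37 deg C. Luminescence was read 10 min after detection reagent.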
Mm-Cpn inhibitor – M. maripaludis TRiC chaperonin inhibition. Potency, µM (titrated, usually from 76.9 µM), for inactives: top-dose activity, negative = inhibition, usual class: inhibitors. purified Mm-Cpn ATPase, ADP Transcreener TR-FRET. 0.031% of 330,000 active; also: % is scaled to controls: 0 for no effect and ±100 for the full control effect; nearly all actives have a fitted effect of over 80% in size
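Eu-cryptate anti-ADP/ADP-d2 competition gives a ratio inversely related to ADP. Enzyme at 25 nM was pre-exposed to compound for 10 min, then given 10 uM ATP for 30 min, 37°C throughout.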
USP2a inh – USP2a (human) protease inhibition. O75604. 0.01% of 330,000 active. Potency, µM (top dose mostly 38.3 µM), without a hit: at the top dose activity change, negative = inhibition, most hits filed as inhibitors. USP2 core, Ub-CHOP2 coupled fluorogenic reporter, 485/531;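 also: plate controls were DMSO wells for no effect and full inhibition by NEM control for full effect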
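USP2 core (10nM final) preincubated 30min RT with compound in 20mM Tris-HCl pH 8.0, 2mM CaCl2, 2mM beta-mercaptoethanol, 0.05% CHAPS; 25nM Ub-CHOP2 plus 25nM reporter substrate added, fluorescence (Ex485/Em531) read after 60min.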
* marks the source's active call; other numbers are inactive results; ? = inconclusive; nt = not tested or not shown; [ ] = another dose, or the depositor's remark. Unless noted, calls follow the shape of the dose curve; as a rule, active = well fitted curve in the direction sought with a large enough effect; inconclusive = small, poorly fitted or top-dose-only effect, or another doubt; inactive = no such curve, though single readings can be large; an effect the other way counts as inactive or inconclusive. Potency is read from the fitted curve at half-maximal effect.

SMILES | ClpP mod | Eya2 phos inh | a7 integrin act | p53 reactivation | Mm-Cpn inhibitor | USP2a inh
Cc1nc2oc3c(NCC4CCCO4)ncnc3c2c2c1COC(C)(C)C2 (centres undefined) | -3% | -10% | -13% | 2% | 1% | -1%
Nc1ccc(Sc2cnn(-c3ccccc3)c(=O)c2Cl)cc1 | 20µM* | -7% | -17% | 6% | -2% | -2%
Cc1ccc(-n2nc(C)c(NC(=O)COC(=O)c3ccccc3NCCO)c2C)cc1 | 28µM* | 26% | -24% | -2% | -2% | 1%
Cn1c(=S)[nH]c2scc(-c3cccs3)c2c1=O | -2% | 2% | -26% | 0% | ? | 1%
COc1cccc(OC)c1-c1nnc(-c2cn(C)c3ccccc23)o1 | 11µM* | 4% | 6% | -4% | -1% | 0%
CC(=O)Nc1ccc(/C=C2\C=Cc3ccccc32)cc1 | 2% | nt | nt | nt | nt | nt
Cc1ccc(-c2nn(-c3cccc([N+](=O)[O-])c3)c3c2cnc2ccc(F)cc23)cc1 | 1% | nt | nt | nt | nt | nt
CCCC(=O)N1CCc2cc(OC)c(OC)cc2C1c1cc2cc3c(cc2[nH]c1=O)OCO3 (centres undefined) | ? | nt | -8% | nt | nt | nt
COc1ccc(-c2nc(CSc3nncn4c3cc3sccc34)c(C)o2)cc1OC | -2% | nt | nt | nt | nt | nt
CCn1c(SCC(=O)Nc2ccc(NC(=O)c3ccco3)c(OC)c2)nc2ccccc2c1=O | 28µM* | 12% | 1% | 0% | 1% | 0%
CC1CCN(c2nc3c(S(=O)(=O)c4cccc(Cl)c4)nnn3c3ccsc23)CC1 | 22µM* | nt | nt | nt | nt | nt
COCCNc1nc(Oc2ccc(NC(C)=O)cc2)c2sc(-c3ccccc3)cc2n1 | 32µM* | nt | nt | nt | nt | nt
O=C(Nc1cccc(F)c1)N(Cc1ccc(Cl)cc1)CC(O)C(F)(F)F (centres undefined) | 1% | -3% | -6% | 5% | 1% | 4%
COc1ccc(OC)c(-c2cc(C(=O)Nc3c(C)nn(Cc4ccccc4Cl)c3C)no2)c1 | 35µM* | 6% | -30% | -25% | -2% | 4%
Cc1ccc(-n2ncc3c(NCCc4ccccc4)ncnc32)cc1C | 28µM* | nt | nt | nt | nt | nt
Cc1ccccc1-n1c(C)nnc1SC(C)C(=O)NCc1ccco1 (centres undefined) | 1% | nt | nt | nt | nt | nt
Cc1ccc(C(C)C)c(OCC(=O)Nc2cc(-c3nc4ccccc4[nH]3)ccc2C)c1 | 4% | nt | nt | nt | nt | nt
COc1ccc(CC(=O)OCC(=O)NCc2ccco2)cc1 | nt | -6% | -10% | -2% | 0% | 1%
Cc1ccc2nc(NC(=O)c3cc(-c4ccco4)nc4ccccc34)sc2c1 | 18µM* | 8% | -27% | ? | 1% | 0%
CN(CC(=O)Nc1ccc(F)cc1)C(=O)CCc1nc2sc3c(c2c(=O)[nH]1)CCCC3 | -1% | -23% | 4% | 3% | -6% | 0%
CCOc1ccc2[nH]c(=O)c(CN(CCO)C(=O)c3ccc(Br)cc3)cc2c1 | 32µM* | -10% | 6% | 1% | -3% | 1%
O=C(NCCN1CCN(S(=O)(=O)c2ccc([N+](=O)[O-])cc2)CC1)C(=O)Nc1ccccc1 | 28µM* | 17% | 2% | 3% | 2% | 7%
O=c1[nH]c2ccccc2cc1CN(c1ccccc1)S(=O)(=O)c1ccccc1 | 32µM* | 7% | 16% | -9% | -2% | 3%
COc1ccc(OC(=O)c2cc(-c3ccc4c(c3)OCCO4)on2)cc1 | -6% | nt | nt | nt | nt | nt
CC(C)C(=O)Nc1ccc2nc(SCC(=O)N3CCc4ccccc43)sc2c1 | -6% | nt | nt | nt | nt | nt
SMILES | ClpP mod | Eya2 phos inh | a7 integrin act | p53 reactivation | Mm-Cpn inhibitor | USP2a inh
CCC(=O)N1CCc2cc(S(=O)(=O)NCCC(=O)Nc3ccc(OC)c(Cl)c3)ccc21 | 1% | nt | nt | nt | nt | nt
Cc1cc(=O)oc2cc(OCC(=O)Nc3c(C)n(C)n(-c4ccccc4)c3=O)c(Cl)cc12 | 32µM* | -16% | 27% | -1% | -3% | 2%
CC(=O)NCCn1ccc2ccccc21 | 28µM* | -15% | 18% | -13% | 0% | -3%
COc1ccc(N2CCN(C(=O)CN3C(=O)NC(C)(c4ccc5ccccc5c4)C3=O)CC2)cc1 (centres undefined) | 28µM* | -3% | 18% | -5% | 4% | -2%
Cc1cc(C(=O)N/N=C/c2cccc(Cl)c2Cl)no1 | -1% | -15% | -19% | 22% | 2% | -8%
COc1cccc(-c2nc(SCC(=O)NC3CCCC3)c(-c3ccccc3)[nH]2)c1 | 32µM* | nt | nt | nt | nt | nt
Cc1ccc(C)c(S(=O)(=O)c2nnn3c2nc(NC2CCCC2)c2sccc23)c1 | 32µM* | nt | nt | nt | nt | nt
COc1ccc(NC(=O)c2ccc(-c3nc(CSc4ccc(C)cc4)c(C)o3)cc2)cc1Cl | -19% | nt | nt | nt | nt | nt
Cc1ccc(Cl)cc1NC(=O)c1ccc(-c2nc(CSc3ccccc3)c(C)o2)cc1 | 13µM* | nt | nt | nt | nt | nt
OC(Br)C(O)C(O)N1CCCc2ccccc21 (centres undefined) | -10% | nt | nt | nt | nt | nt
COc1ccccc1C(=O)NCCC(=O)NNC(=O)c1ccccc1O | 25µM* | 16% | 16% | -3% | -5% | 0%
COc1ccc2[nH]c(=O)c(CN(Cc3nnnn3Cc3ccccc3)CC3CCCO3)cc2c1 (centres undefined) | 28µM* | -4% | 7% | -6% | -1% | 1%
Cc1ccc2cc(C#N)c(NCCNC(=S)NCCCN(C)C)nc2c1C | ? | -2% | -8% | 1% | -2% | 2%
Cc1cc(C)c2cc(C#N)c(NCCCNC(=O)c3ccncc3)nc2c1 | 4% | nt | -13% | nt | nt | nt
Cc1cc(N2CCOCC2)nc2ccc(NC(=O)CCC(=O)N3CCC(C)CC3)cc12 | 28µM* | 9% | 14% | 15% | -1% | 3%
Cn1c(-c2ccccc2)cc2c3no[n+]([O-])c3ccc21 | 3% | 3% | -25% | 7.1µM* | -4% | 2%
COC(=O)c1sccc1NC(=O)c1cc2c(s1)CCCC2 | 35µM* | 6% | -15% | 9% | -7% | -1%
O=C(O)CCc1ccc(-c2ccccc2)n1Cc1ccco1 | 28µM* | 15% | 20% | 0% | 1% | -6%
COc1ccccc1-c1nnc(Nc2nc3c(OC)cccc3s2)o1 | 35µM* | 6% | -31% | ? | ? | 2%
CN(CC(=O)Nc1ccccc1C(F)(F)F)C(=O)CCc1nc2sc3c(c2c(=O)[nH]1)CCCC3 | -10% | 1% | -6% | -27% | -1% | -2%
c1cc2c3c(c1)CCCN3CCC2 | 0% | nt | nt | nt | nt | nt
